Key:
[1] = molecular target: T1, Casein kinase II (Homo sapiens) (UniProt P67870+P68400+P19784); conditions: at 1 µM
[2] = molecular target: T1, Casein kinase II (Homo sapiens); conditions: at 10 µM
[3] = molecular target: Casein kinase II subunit alpha' (Homo sapiens) (UniProt P19784); conditions: at 1 µM
[4] = molecular target: Casein kinase II subunit alpha' (Homo sapiens) (UniProt P19784); conditions: at 10 µM
[5] = molecular target: Dual specificity protein kinase CLK2 (Homo sapiens) (UniProt P49760); conditions: at 1 µM
Sequence of Dual specificity protein kinase CLK2 (Homo sapiens) (P49760 whole entry, looked up): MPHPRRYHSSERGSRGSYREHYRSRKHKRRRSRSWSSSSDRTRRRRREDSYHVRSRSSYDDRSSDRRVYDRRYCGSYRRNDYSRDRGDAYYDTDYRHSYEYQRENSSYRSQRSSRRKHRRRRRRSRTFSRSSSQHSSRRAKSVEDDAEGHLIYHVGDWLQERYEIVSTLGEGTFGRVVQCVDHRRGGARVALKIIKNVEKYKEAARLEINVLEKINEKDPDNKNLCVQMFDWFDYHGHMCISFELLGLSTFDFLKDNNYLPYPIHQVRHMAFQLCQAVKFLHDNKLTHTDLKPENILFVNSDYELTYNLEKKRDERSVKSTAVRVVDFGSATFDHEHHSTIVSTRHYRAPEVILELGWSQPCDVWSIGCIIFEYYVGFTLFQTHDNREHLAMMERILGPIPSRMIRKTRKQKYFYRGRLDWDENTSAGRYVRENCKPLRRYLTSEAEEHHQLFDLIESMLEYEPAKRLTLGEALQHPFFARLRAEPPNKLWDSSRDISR

[6] = molecular target: Dual specificity protein kinase CLK2 (Homo sapiens) (UniProt P49760); conditions: at 10 µM
[7] = molecular target: Dual specificity protein kinase CLK3 (Homo sapiens) (UniProt P49761); conditions: at 1 µM
Sequence of Dual specificity protein kinase CLK3 (Homo sapiens) (P49761 whole entry, looked up): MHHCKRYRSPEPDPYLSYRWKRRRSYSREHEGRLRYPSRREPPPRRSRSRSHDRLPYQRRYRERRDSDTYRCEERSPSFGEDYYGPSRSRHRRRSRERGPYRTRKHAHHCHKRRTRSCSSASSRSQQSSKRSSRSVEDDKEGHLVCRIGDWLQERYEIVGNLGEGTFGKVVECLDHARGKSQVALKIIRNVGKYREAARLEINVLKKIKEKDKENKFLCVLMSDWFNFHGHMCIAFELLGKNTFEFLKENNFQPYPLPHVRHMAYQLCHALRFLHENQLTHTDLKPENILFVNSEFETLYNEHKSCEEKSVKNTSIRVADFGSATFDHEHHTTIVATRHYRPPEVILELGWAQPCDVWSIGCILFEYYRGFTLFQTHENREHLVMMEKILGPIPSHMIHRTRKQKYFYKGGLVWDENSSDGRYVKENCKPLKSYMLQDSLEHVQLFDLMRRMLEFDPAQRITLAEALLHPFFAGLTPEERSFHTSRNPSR

[8] = molecular target: Dual specificity protein kinase CLK3 (Homo sapiens) (UniProt P49761); conditions: at 10 µM
[9] = molecular target: Tyrosine-protein kinase CSK (Homo sapiens) (UniProt P41240); conditions: at 1 µM
Sequence of Tyrosine-protein kinase CSK (Homo sapiens) (P41240 2-450 limits assumed): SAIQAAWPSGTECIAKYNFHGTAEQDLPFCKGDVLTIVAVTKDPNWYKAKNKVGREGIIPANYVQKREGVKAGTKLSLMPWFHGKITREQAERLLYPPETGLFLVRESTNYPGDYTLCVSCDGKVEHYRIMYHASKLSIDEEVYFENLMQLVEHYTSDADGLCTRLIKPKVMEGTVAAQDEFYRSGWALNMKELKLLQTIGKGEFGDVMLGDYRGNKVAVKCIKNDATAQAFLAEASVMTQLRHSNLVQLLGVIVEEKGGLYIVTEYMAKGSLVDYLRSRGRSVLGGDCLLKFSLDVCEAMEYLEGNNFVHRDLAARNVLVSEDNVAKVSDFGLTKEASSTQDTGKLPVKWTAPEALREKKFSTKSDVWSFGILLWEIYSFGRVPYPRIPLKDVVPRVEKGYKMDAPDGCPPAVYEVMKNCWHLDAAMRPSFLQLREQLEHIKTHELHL

[10] = molecular target: Tyrosine-protein kinase CSK (Homo sapiens) (UniProt P41240); conditions: at 10 µM

T1 sequence (P19784 whole entry, looked up): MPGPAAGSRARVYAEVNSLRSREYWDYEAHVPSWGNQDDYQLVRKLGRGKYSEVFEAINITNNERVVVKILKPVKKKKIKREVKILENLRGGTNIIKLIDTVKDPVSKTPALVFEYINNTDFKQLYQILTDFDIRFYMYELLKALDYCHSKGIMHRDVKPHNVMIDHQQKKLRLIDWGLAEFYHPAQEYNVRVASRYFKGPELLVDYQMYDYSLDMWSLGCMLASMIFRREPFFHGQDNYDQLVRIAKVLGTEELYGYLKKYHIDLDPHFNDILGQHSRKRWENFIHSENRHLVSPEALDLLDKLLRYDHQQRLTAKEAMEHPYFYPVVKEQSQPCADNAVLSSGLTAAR
T1 sequence (P67870 whole entry, looked up): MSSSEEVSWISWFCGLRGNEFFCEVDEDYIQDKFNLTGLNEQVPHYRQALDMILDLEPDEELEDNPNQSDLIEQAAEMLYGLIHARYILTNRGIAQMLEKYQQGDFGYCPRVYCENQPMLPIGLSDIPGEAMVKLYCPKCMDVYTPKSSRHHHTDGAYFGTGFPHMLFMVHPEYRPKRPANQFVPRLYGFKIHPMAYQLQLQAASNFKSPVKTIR
T1 sequence (P68400 whole entry, looked up): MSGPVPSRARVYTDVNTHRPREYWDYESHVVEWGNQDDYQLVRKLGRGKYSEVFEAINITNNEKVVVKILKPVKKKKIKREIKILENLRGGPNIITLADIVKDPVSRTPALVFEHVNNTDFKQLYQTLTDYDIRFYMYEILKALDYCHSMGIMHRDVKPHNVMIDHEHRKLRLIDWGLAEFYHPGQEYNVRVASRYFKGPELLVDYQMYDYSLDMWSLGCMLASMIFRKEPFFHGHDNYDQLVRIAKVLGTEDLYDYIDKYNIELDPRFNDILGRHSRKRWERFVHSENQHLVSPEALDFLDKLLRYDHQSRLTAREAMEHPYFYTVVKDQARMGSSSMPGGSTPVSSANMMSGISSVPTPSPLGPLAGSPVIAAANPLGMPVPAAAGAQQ
Sequence of Casein kinase II subunit alpha' (Homo sapiens) (P19784 whole entry, looked up): as the sequence (P19784 whole entry, looked up) above

SMILES	residual activity [1] [%]	residual activity [2] [%]	residual activity [3] [%]	residual activity [4] [%]	residual activity [5] [%]	residual activity [6] [%]	residual activity [7] [%]	residual activity [8] [%]	residual activity [9] [%]	residual activity [10] [%]
Cc1nc2cc3nc(-c4cccs4)cnc3cc2n1C	102	104	130	92	114	63	99	53	110	109
Oc1ccc(Nc2nc(-c3ccc(Cl)cc3)cs2)cc1	101	97	100	99	118	101	92	75	98	113
Cn1cc(/C=C2\C(=O)Nc3ccc(S(N)(=O)=O)cc32)c2ccccc21	79	111	124	80	35	14	45	-3	114	92
Cn1cnc2cc3c(Nc4cccc(Br)c4)ncnc3cc21	87	119	126	89	106	75	91	112	105	97
CC#CC(=O)Nc1cc2c(Nc3ccc(F)c(Cl)c3)ncnc2cn1	78	114	120	86	103	88	83	125	103	99
CCOc1cc2ncnc(Nc3cccc(Br)c3)c2cc1OCC	89	104	113	95	102	68	92	59	95	66
O=c1cc(-c2cccc3c2Sc2ccccc2S3)oc(N2CCOCC2)c1	106	109	107	104	104	92	100	87	103	99
COc1cc2ncnc(Nc3ccc(Oc4ccccc4)cc3)c2cc1OC	93	100	114	108	108	106	82	99	12	3
O=C1NC(=O)c2c1c1c3ccccc3[nH]c1c1[nH]c3cc(Br)ccc3c21	104	94	96	86	98	87	82	81	96	84
COc1ccc(C(=O)Nc2sc3c(c2C(N)=O)CCCC3)cc1OC	95	115	126	91	90	82	50	52	101	99
CN(C)c1ccc(/C=C2\C(=O)Nc3ccccc32)cc1	87	108	115	96	86	48	77	13	116	119
Oc1ccc(-c2nc(-c3ccc(F)cc3)c(-c3ccncc3)[nH]2)cc1	107	107	122	97	123	104	94	90	126	104
CCC(=O)Nc1ccc2ncnc(Nc3cccc(Br)c3)c2c1	107	101	125	90	125	105	76	142	104	93
O=C1NC(=O)/C(=C\c2ccc3nccnc3c2)S1	-13	-12	-12	-5	43	6	19	-1	102	99
COc1ccc(OC)c2c(=S)c3ccccc3[nH]c12	103	79	81	97	99	74	90	81	109	105
Nc1ccc2ncnc(NCCc3ccc(Oc4ccccc4)cc3)c2c1	100	101	109	100	87	69	94	92	118	91
COc1ccc(CNc2nc(N(CCO)CCO)nc3c2ncn3C(C)C)cc1	96	101	100	107	48	18	87	62	106	96
O=C(O)c1ccc2c3c1cccc3c(=O)n1c3ccccc3nc21	22	-4	18	4	77	27	77	32	102	88
N#C/C(=C(\N)Sc1ccc(N)cc1)c1ccccc1C(F)(F)F	96	99	108	104	97	94	95	92	106	87
O=C1NC(=O)c2cc(Nc3ccc(F)cc3)c(Nc3ccc(F)cc3)cc21	90	110	125	96	100	40	79	129	98	93
Cc1cc(Nc2nc(-c3ccccc3)nc3ccccc23)n[nH]1	43	-2	21	-2	10	8	53	15	102	–
Cc1ccc(S(=O)(=O)/C=C/C#N)cc1	116	98	114	103	110	112	96	96	116	105

SMILES	residual activity [1] [%]	residual activity [2] [%]	residual activity [3] [%]	residual activity [4] [%]	residual activity [5] [%]	residual activity [6] [%]	residual activity [7] [%]	residual activity [8] [%]	residual activity [9] [%]	residual activity [10] [%]
O=Nc1c(-c2c(O)[nH]c3ccccc23)[nH]c2ccccc12	112	78	102	58	14	4	79	54	101	78
COc1cc2ncnc(N3CCN(C(=O)Nc4ccc(Oc5ccccc5)cc4)CC3)c2cc1OC	87	105	111	65	84	55	64	68	109	113
CC(C)n1cnc2c(NCc3ccccc3)nc(NCCCO)nc21	102	94	110	108	53	14	88	67	104	100
O=C1NC(=O)/C(=C/c2ccc3c(c2)OC(F)(F)O3)S1	32	2	52	0	116	75	91	94	121	117
O=C1Nc2ccccc2/C1=C1/Nc2ccccc2/C1=N\OCCC(O)CO (stereo unspecified)	73	22	46	3	2	4	58	25	–	–
O=C1c2ccccc2-[n+]2ccc3c([nH]c4ccccc43)c21	87	71	104	85	114	103	79	72	86	88
NC(=O)c1ccc2[nH]c(-c3ccc(Oc4ccc(Cl)cc4)cc3)nc2c1	100	92	92	102	101	104	89	82	105	102
CC(C)n1cnc2/c(=N/c3cccc(Cl)c3)nc(NCCO)[nH]c21	89	86	108	103	19	6	55	12	101	88
Cn1nc2c3c(cccc31)C(=O)c1ccccc1-2	87	59	99	65	86	83	76	66	101	90
CNc1cc2c(Nc3cccc(Br)c3)ncnc2cn1	90	89	118	96	113	98	95	33	109	92
O=C(Nc1cccc(Nc2cc(Nc3cccc(C(F)(F)F)c3)ncn2)c1)C1CC1	107	104	114	103	99	101	89	32	114	96
Oc1n[nH]c2nnc(-c3c(-c4ccccc4)nn4ccccc34)cc12	92	82	110	91	114	118	85	96	93	84
CCN(CC)CCCCN1c2ccccc2Oc2ccc(Cl)cc21	104	103	137	101	117	127	89	92	113	102
CC[n+]1c(/C=C/N(C)c2ccccc2)n(-c2ccccc2)c2ccc(-c3nc4ccccc4s3)cc21	109	105	134	90	109	108	91	58	103	95
Cc1nc(-c2ccccc2)c(-c2ccncc2)o1	103	98	102	92	114	96	82	84	108	104
Nc1nc(Nc2ccc(S(N)(=O)=O)cc2)nn1C(=S)Nc1c(F)cccc1F	100	85	95	62	-2	2	-4	-5	–	99
c1ccc(-c2n[nH]cc2-c2ccnc3ccccc23)nc1	104	105	–	–	–	86	86	132	–	–
O=[N+]([O-])c1ccc(-c2nc(-c3ccc(F)cc3)c(-c3ccncc3)[nH]2)cc1	100	108	114	114	122	107	89	87	108	105
Nc1n[nH]c2nnc(-c3c(-c4ccccc4)nn4ccccc34)cc12	98	85	101	92	98	84	84	90	107	103
N#Cc1cnc2cnc(NCc3cccnc3)cc2c1Nc1ccc(F)c(Cl)c1	–	–	–	100	–	–	84	51	93	75
COc1cc2ncnc(Nc3ccc(O)c(Br)c3)c2cc1OC	58	44	97	38	80	30	82	118	90	76
